Hit rate of the full screen: of about 290,000 compounds, about 890 (0.31%) were called active. Cut-off read from the data, not from the text of the source: active = inhibition mostly above about 52% (no sharp cut-off); inactive = mostly below about 76%. For the sample, actives were picked, then their nearest neighbours and some compounds at random.
Experiment: inhibitors of HIV fusion peptide binding, primary screen, biochemical, uHTS, fluorescence dequenching (AID 1986)
Settings: cell-free peptide binding, 30 min, stronger effect = higher value
[1] = measured here: repeat confirmation average inhibition, at 18.6 µM

In the case of `CC(=NCC1CCCO1)c1c(O)n(C)c(=O)n(C)c1=O` (stereo not drawn), the inhibition (at 20 µM) is reported as -2.1% (inactive).

With `Clc1cccc(N2CCNCC2)n1` the inhibition (at 20 µM) was 0.9% (inactive).

With `O=C1NC(=O)N(Cc2ccco2)C(=O)/C1=C\c1cccn1CCOc1ccc(Cl)cc1` the inhibition (at 20 µM) was 93.3% (inactive) and the inhibition [1] was 0.8%.

In the case of `O=C(CNC(=O)c1ccc(Br)cc1)Nc1ccc(Br)cc1C(=O)c1ccccc1`, the inhibition (at 20 µM) is reported as 1.3% (inactive).

In the case of `O=C(CCc1nnc2ccc(NCc3ccccc3Cl)nn12)N1CCC2(CC1)OCCO2`, the inhibition (at 20 µM) is reported as 1% (inactive).

For `CCCCn1c(=O)c(C(=O)NCc2ccco2)c(O)c2ccccc21`, the inhibition (at 20 µM) was 4.7% (inactive).

For `COc1cc(C(=S)N2CCOCC2)cc(OC)c1OC(=O)Cc1ccccc1`, the inhibition (at 20 µM) was -1.3% (inactive).

For `CCc1ccc(N2C(=O)NC(=O)/C(=C/c3cccn3CCOc3ccc(C(C)CC)cc3)C2=O)cc1` (stereo not drawn), the inhibition (at 20 µM) was 53.2% (active).

With `CCc1ccc(N2C(=O)NC(=O)/C(=C\c3cccn3CCOc3ccc(C(C)C)cc3)C2=O)cc1` the inhibition (at 20 µM) was 59.3% (inactive) and the inhibition [1] was 1.8%.

In the case of `CCc1ccc(N2C(=O)NC(=O)/C(=C/c3cccn3CCOc3ccc(C)cc3)C2=O)cc1`, the inhibition (at 20 µM) is reported as 73.7% (inactive) and the inhibition [1] is reported as 6.1%.

In the case of `c1ccc(-c2[nH]c[n+](CC3CO3)c2-c2ccccc2)cc1` (stereo not drawn), the inhibition (at 20 µM) is reported as 12.3% (inactive).

In the case of `CCN1C(=O)C(=Cc2ccc(N3CCOCC3)o2)C(=O)N(CC)C1=S`, the inhibition (at 20 µM) is reported as 136% (inactive).

For `CCC(=O)N1CC(=O)Nc2ccc(Cl)cc2C1c1ccc(F)cc1` (stereo not drawn), the inhibition (at 20 µM) was -1.6% (inactive).

In the case of `Cn1c(O)c(/C=C/C=Nc2ccccc2)c(=O)n(C)c1=O`, the inhibition (at 20 µM) is reported as 52.8% (inactive) and the inhibition [1] is reported as 27.8%.

With `N#CC(C#N)=Cc1ccc(N2CCCC2)cc1` the inhibition (at 20 µM) was 11.8% (inactive).

In the case of `Cc1cccc(OCC(=O)N2CCN(Cc3ccc([N+](=O)[O-])cc3)CC2)c1`, the inhibition (at 20 µM) is reported as -1.3% (inactive).

In the case of `Cc1ccc(-n2c(O)c(/C=N/c3ncc(Br)cc3Br)c(=O)[nH]c2=O)cc1`, the inhibition (at 20 µM) is reported as 64% (inactive) and the inhibition [1] is reported as 2.3%.

In the case of `CN1CCN(c2ccc(Cl)cc2N)CC1`, the inhibition (at 20 µM) is reported as 0.1% (inactive).

For `Cc1ccc(N2C(=O)NC(=O)C(CCc3ccccn3)(Cc3cccc(Cl)c3Cl)C2=O)cc1` (stereo not drawn), the inhibition (at 20 µM) was 0.2% (inactive).

For `CN1C(=O)C(=Cc2ccc(N3CCOCC3)o2)C(=O)N(C)C1=S`, the inhibition (at 20 µM) was 144% (inactive).

With `Cc1cc(C)cc(-n2c(O)c(C=Nc3ccc(N4CCOCC4)cc3)c(=O)[nH]c2=S)c1` the inhibition (at 20 µM) was 23.1% (inactive).

With `Cc1cc(N2CCCCC2)ccc1C=C1C(=O)N(C)C(=S)N(C)C1=O` the inhibition (at 20 µM) was 17.8% (inactive).

In the case of `CNc1ccc2nc3ccccc3[n+](C)c2c1`, the inhibition (at 20 µM) is reported as 20.9% (inactive).

In the case of `Cn1c(O)c(/C=C/C=Nc2ccccc2)c(=O)n(C)c1=S`, the inhibition (at 20 µM) is reported as 91.4% (active) and the inhibition [1] is reported as 60.5%.

For `O=C1NC(=O)N(c2ccccc2)C(=O)/C1=C\c1ccccc1[N+](=O)[O-]`, the inhibition (at 20 µM) was 3.7% (inactive).

With `Cc1cc(C)cc(N2C(=O)/C(=C\c3ccc(N4CCN(C)CC4)o3)C(=O)NC2=S)c1` the inhibition (at 20 µM) was 149% (inactive).

For `CN1CCN(c2ccc(/C=C3\C(=O)NC(=S)N(c4cccc(Br)c4)C3=O)o2)CC1`, the inhibition (at 20 µM) was 53.7% (active).

For `Cc1cccc(N2C(=O)/C(=C/c3ccc(N4CCN(C)CC4)o3)C(=O)NC2=S)c1C`, the inhibition (at 20 µM) was 13.2% (inactive).

With `CCCCn1c(O)c(C(=O)/C=C/c2c[nH]c3ccccc23)c(=O)[nH]c1=O` the inhibition (at 20 µM) was 97.6% (active).

With `C=CCn1c(=O)c(C=Nc2cccnc2Cl)c(O)n(CCCC)c1=O` the inhibition (at 20 µM) was 119% (inactive) and the inhibition [1] was 1.7%.

In the case of `CCOC(=O)N(CC)c1ccc(C(O)(C(=O)OC)C(F)(F)F)cc1` (stereo not drawn), the inhibition (at 20 µM) is reported as 1.2% (inactive).

With `CCOC(=O)c1c(C)n(C(C)C)c2ccc(OC)cc12` the inhibition (at 20 µM) was -1.3% (inactive).

In the case of `CN1C(=O)C(=Cc2ccc(N3CCCCC3)o2)C(=O)N(C)C1=S`, the inhibition (at 20 µM) is reported as 103% (active) and the inhibition [1] is reported as 52.4%.

For `C[C@]12CCC3C(CCC4=C/C(=N/OCC(=O)NC(CCC(=O)O)C(=O)O)CC[C@@]43C)C1CCC2O` (stereo partly drawn), the inhibition (at 20 µM) was 3.9% (inactive).

For `Cc1cccc(-n2c(O)c(C=Nc3ccc(Br)cn3)c(=O)[nH]c2=O)c1`, the inhibition (at 20 µM) was 144% (inactive).

With `Cc1ccc(OCCn2cccc2/C=C2/C(=O)NC(=O)N(Cc3ccco3)C2=O)cc1` the inhibition (at 20 µM) was 23.5% (inactive).

With `O=c1[nH]c(=O)n(-c2ccccc2)c(O)c1/C=C/C=Nc1ccccc1` the inhibition (at 20 µM) was 147% (inactive).

With `CC(=O)c1cccc(OCC(O)CN2CC=C(c3ccccc3)CC2)c1` (stereo not drawn) the inhibition (at 20 µM) was -1% (inactive).

In the case of `CCCCn1c(=O)c(C=Nc2cccnc2Cl)c(O)n(CCCCl)c1=O`, the inhibition (at 20 µM) is reported as 37.8% (inactive).

With `CN1C(=O)C(=Cc2ccc(N3CCOCC3)o2)C(=O)N(C)C1=O` the inhibition (at 20 µM) was 69.4% (active) and the inhibition [1] was 81.3%.

In the case of `Cc1ccc(-n2c(O)c(/C=C/C=Nc3ccccc3)c(=O)[nH]c2=O)cc1`, the inhibition (at 20 µM) is reported as 74.3% (active).

With `Cc1ccc(-n2c(O)c(C=Nc3ccc(Br)cn3)c(=O)[nH]c2=O)cc1` the inhibition (at 20 µM) was 124% (active).

For `CN(C)C(=O)Oc1ccc(Cl)c2cccnc12`, the inhibition (at 20 µM) was 3.9% (inactive).

With `COc1cccc(CNC(=O)CCC(=O)N2C[C@H]3C[C@H](C2)c2cccc(=O)n2C3)c1OC` the inhibition (at 20 µM) was 1.4% (inactive).

With `CCCOP(=O)(OCCC)C(NC(=O)c1cc(OC)c(OC)c(OC)c1)c1ccccc1` (stereo not drawn) the inhibition (at 20 µM) was -1.1% (inactive).

For `Cc1cccc(-n2c(O)c(/C=C/C=Nc3ccccc3)c(=O)[nH]c2=O)c1`, the inhibition (at 20 µM) was 147% (inactive).

In the case of `O=c1c(C=Nc2cccnc2Cl)c(O)n(CCCCl)c(=O)n1C1CCCCC1`, the inhibition (at 20 µM) is reported as 71% (active).

With `COc1cc(OC)c(C=O)c(OC(=O)N(C)C)c1` the inhibition (at 20 µM) was 0.7% (inactive).

For `NCCCC(=O)OC1N=C(c2ccccc2Cl)c2cc(Br)ccc2NC1=O` (stereo not drawn), the inhibition (at 20 µM) was -0.8% (inactive).

In the case of `CC(=O)NNC(=O)CN1C(=O)CN=C(c2ccccc2)c2cc(Br)ccc21`, the inhibition (at 20 µM) is reported as 2.1% (inactive).

With `CCCCn1c(O)c(C(C)=NCCc2c[nH]c3ccccc23)c(=O)[nH]c1=O` the inhibition (at 20 µM) was 0.5% (inactive).

With `O=c1c2ccccc2[nH]c(=S)n1-c1ccc(Br)cc1` the inhibition (at 20 µM) was -0.2% (inactive).

For `CCC(C)c1ccc(N2C(=O)NC(=O)/C(=C/c3cccn3CCOc3ccc(C)cc3)C2=O)cc1` (stereo not drawn), the inhibition (at 20 µM) was 65.8% (active) and the inhibition [1] was 70.7%.

With `O=c1[nH]c(O)c(N=Nc2ccc(SC(F)F)cc2)c(=O)[nH]1` the inhibition (at 20 µM) was 3.1% (inactive).

With `O=c1[nH]c(=S)n(-c2ccc(Cl)cc2)c(O)c1C=Nc1ccc(N2CCOCC2)cc1` the inhibition (at 20 µM) was 102% (active) and the inhibition [1] was 80.1%.

For `O=c1[nH]c(=S)n(-c2ccc(Br)cc2)c(O)c1C=Nc1ccc(N2CCOCC2)cc1`, the inhibition (at 20 µM) was 24.5% (inactive).

For `Cn1c(O)c(C=Nc2ccccc2)c(=O)n(C)c1=O`, the inhibition (at 20 µM) was 1.3% (inactive).

For `CCCC[N+]12CCC(CC1)C(=C(c1ccccc1)c1ccccc1)C2`, the inhibition (at 20 µM) was 1.1% (inactive).

With `Cc1cc(C=C(C#N)C#N)ccc1N1CCCC1` the inhibition (at 20 µM) was 40.1% (inactive).

With `O=C(/C=C/c1c[nH]c2ccccc12)c1c(O)n(CCc2ccccc2)c(=O)[nH]c1=O` the inhibition (at 20 µM) was 148% (inactive).

With `CN1C(=O)C(=Cc2ccc(N3CCCCCC3)o2)C(=O)N(C)C1=S` the inhibition (at 20 µM) was 149% (inactive).

In the case of `Cc1cc(N2CCCC2)ccc1C=C(C#N)C#N`, the inhibition (at 20 µM) is reported as 80.3% (active).

From PubChem BioAssay AID1986 (Sanford-Burnham Center for Chemical Genomics, 2009)
